Laboratory results taken from PubChem BioAssay (EPA / NIEHS).
Activity calls are given as the source filed them. How the source made its calls: active means hit-call score of the fitted dose curve at least 0.9, where 1 is the maximum; inactive means score below 0.9.

What was measured:
Conditions in all cases: mRNA level, 48 h; actives raise or lower the signal
[1] = read-out: Alkaline Phosphatase, Placental (ALPP) gene, ALPP (gene 250); assay: LTEA_HepaRG_ALPP: Life Technologies and Expression Analysis (LTEA) Assay for Alkaline Phosphatase, Placental (ALPP) gene using HepaRG (AID 2283468)
Outline: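 HepaRG cells plated 48 h, then exposed in duplicate for 48 h in serum-free induction medium to 8-point half-log series from 100 uM in 0.5% DMSO. ALPP mRNA by TaqMan qRT-PCR, normalized to ACTB/GAPDH/POLR2A; bidirectional fit versus DMSO.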

[2] = read-out: Bcl-2 (BAD) gene, BAD (gene 572); assay: LTEA_HepaRG_BAD: Life Technologies and Expression Analysis (LTEA) Assay for Bcl-2 (BAD) gene using HepaRG (AID 2283469)
Outline: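 Read-out: qRT-PCR of BAD mRNA, normalized to three housekeeping genes. Human HepaRG cultures got 48 h chemical exposure in 0.5% DMSO, duplicate eight-point half-log series topping at 100 uM. Gain or loss of signal fitted versus DMSO vehicle.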

[3] = read-out: Bcl-2 (BAX) gene, BAX (gene 581); assay: LTEA_HepaRG_BAX: Life Technologies and Expression Analysis (LTEA) Assay for Bcl-2 (BAX) gene using HepaRG (AID 2283470)
Outline: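 qRT-PCR read-out of BAX mRNA, normalized to three housekeeping genes, after 48 h chemical exposure of human HepaRG cells in serum-free induction medium; eight-point half-log series, top 100 uM, 0.5% DMSO vehicle; bidirectional fit versus DMSO.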

[4] = read-out: adenosine kinase (ADK) gene, ADK (gene 132); assay: LTEA_HepaRG_ADK: Life Technologies and Expression Analysis (LTEA) Assay for adenosine kinase (ADK) gene using HepaRG (AID 2283471)
Outline: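 Read-out is ADK transcript level measured by qRT-PCR and normalised to three housekeeping genes. Cells are human HepaRG, dosed for 48 h at up to 100 uM in 0.5% DMSO. Gain or loss of signal is fitted against DMSO controls.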

[5] = read-out: Alpha-fetoprotein (AFP) gene, AFP (gene 174); assay: LTEA_HepaRG_AFP: Life Technologies and Expression Analysis (LTEA) Assay for Alpha-fetoprotein (AFP) gene using HepaRG (AID 2283472)
Outline: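 qRT-PCR (Fluidigm TaqMan) readout of AFP transcript, normalized to three housekeeping genes, fitted bidirectionally against 0.5% DMSO baseline. HepaRG cells received chemicals for 48 h in serum-free induction medium, top concentration 100 uM, half-log steps.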

[6] = read-out: BCL2L11 (gene 10018); assay: LTEA_HepaRG_BCL2L11: Life Technologies and Expression Analysis (LTEA) Assay for Bcl-2 (BCL2L11) gene using HepaRG (AID 2283473)
Outline: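 Differentiated human HepaRG cells were exposed 48 h in serum-free induction medium to eight half-log concentrations up to 100 uM in 0.5% DMSO, in duplicate. BCL2L11 mRNA was quantified by TaqMan qRT-PCR, normalized to ACTB, GAPDH and POLR2A; induction or repression fitted versus DMSO.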

[7] = read-out: Apolipoprotein A-V (APOA5) gene, APOA5 (gene 116519); assay: LTEA_HepaRG_APOA5: Life Technologies and Expression Analysis (LTEA) Assay for Apolipoprotein A-V (APOA5) gene using HepaRG (AID 2283474)
Outline: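 Differentiated HepaRG cells in serum-free induction medium, exposed 48 h in duplicate to eight half-log concentrations topping at 100 uM (0.5% DMSO). APOA5 mRNA by Fluidigm TaqMan qRT-PCR, normalized to ACTB, GAPDH and POLR2A; bidirectional fit versus DMSO.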

[8] = read-out: Apoptosis regulator Bcl-2 (Homo sapiens) (UniProt P10415); assay: LTEA_HepaRG_BCL2: Life Technologies and Expression Analysis (LTEA) Assay for Bcl-2 gene using HepaRG (AID 2283475)
Outline: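 qRT-PCR read-out (Fluidigm TaqMan) of BCL2 transcript, normalised to three housekeeping genes, after 48 h chemical exposure of HepaRG cells; 8-point half-log series, top 100 uM, 0.5% DMSO vehicle. Gain or loss of signal fitted relative to DMSO baseline.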

[9] = read-out: Bcl-2 (BID) gene, BID (gene 637); assay: LTEA_HepaRG_BID: Life Technologies and Expression Analysis (LTEA) Assay for Bcl-2 (BID) gene using HepaRG (AID 2283476)
Outline: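 HepaRG, 48 h exposure, 8-pt half-log series, top 100 uM, 0.5% DMSO vehicle, duplicates. Readout: BID mRNA by TaqMan qRT-PCR; housekeeping-normalized; bidirectional curve fit vs DMSO baseline.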

[10] = read-out: Caspase-3 (Homo sapiens) (UniProt P42574); assay: LTEA_HepaRG_CASP3: Life Technologies and Expression Analysis (LTEA) Assay for cysteine-aspartic acid protease (CASP3) using HepaRG (AID 2283477)
Outline: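 Differentiated HepaRG cells, plated 48 h, were treated in duplicate in serum-free induction medium for 48 h with eight half-log concentrations up to 100 uM in 0.5% DMSO. CASP3 mRNA measured by qRT-PCR, normalized to ACTB, GAPDH, POLR2A.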

[11] = read-out: Cytochrome P450 (CYP24A1), CYP24A1 (gene 1591); assay: LTEA_HepaRG_CYP24A1: Life Technologies and Expression Analysis (LTEA) Assay for Cytochrome P450 (CYP24A1) using HepaRG (AID 2283478)
Outline: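 HepaRG cells plated 48 h, then exposed in duplicate in serum-free induction medium for 48 h to 8-point half-log series from 100 uM in 0.5% DMSO. CYP24A1 mRNA by Fluidigm qRT-PCR, normalized to ACTB, GAPDH, POLR2A; bidirectional fit versus DMSO.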

[12] = read-out: Cytochrome P450 (CYP1A2), CYP1A2 (gene 1544); assay: LTEA_HepaRG_CYP1A2: Life Technologies and Expression Analysis (LTEA) Assay for Cytochrome P450 (CYP1A2) using HepaRG (AID 2283479)
Outline: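 Differentiated human HepaRG cells in serum-free induction medium exposed 48 hours in duplicate to 8 half-log concentrations from 100 uM, 0.5% DMSO. CYP1A2 mRNA quantified by qRT-PCR, normalized to ACTB, GAPDH and POLR2A; bidirectional fitting versus DMSO.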

[13] = read-out: cysteine-aspartic acid protease (CASP8), CASP8 (gene 841); assay: LTEA_HepaRG_CASP8: Life Technologies and Expression Analysis (LTEA) Assay for cysteine-aspartic acid protease (CASP8) using HepaRG (AID 2283480)
Outline: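 CASP8 transcript measured by TaqMan qRT-PCR with ACTB/GAPDH/POLR2A normalization, after 48 h chemical exposure of HepaRG cells in serum-free induction medium. Eight concentrations, top 100 uM, half-log steps, 0.5% DMSO vehicle; fits in both directions versus DMSO.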

[14] = read-out: Cytochrome P450 (CYP2B6), CYP2B6 (gene 1555); assay: LTEA_HepaRG_CYP2B6: Life Technologies and Expression Analysis (LTEA) Assay for Cytochrome P450 (CYP2B6) using HepaRG (AID 2283481)
Outline: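 Differentiated human HepaRG cells in serum-free induction medium, dosed in duplicate for 48 h over 8 half-log concentrations topping at 100 uM (0.5% DMSO). CYP2B6 mRNA measured by TaqMan qRT-PCR, normalized to ACTB, GAPDH, POLR2A; bidirectional fit versus DMSO.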

[15] = read-out: Cytochrome P450 2C19 (Homo sapiens) (UniProt P33261); assay: LTEA_HepaRG_CYP2C19: Life Technologies and Expression Analysis (LTEA) Assay for CYP2C19 using HepaRG (AID 2283482)
Outline: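 Differentiated HepaRG cells in serum-free induction medium exposed 48 h in duplicate, 8 concentrations from 100 uM by half-log steps in 0.5% DMSO. CYP2C19 mRNA measured by TaqMan qRT-PCR, normalized to ACTB, GAPDH, POLR2A. Bidirectional fit versus DMSO.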

[16] = read-out: CYP2C8 (gene 1558); assay: LTEA_HepaRG_CYP2C8: Life Technologies and Expression Analysis (LTEA) Assay for CYP2C8 using HepaRG (AID 2283483)
Outline: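 CYP2C8 expression measured by TaqMan qRT-PCR and normalized to three housekeeping genes. HepaRG cultures were treated for 48 h with an eight-point half-log series topping at 100 uM, vehicle 0.5% DMSO, duplicates; fitted both directions against DMSO.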

[17] = read-out: CYP2C9 (gene 1559); assay: LTEA_HepaRG_CYP2C9: Life Technologies and Expression Analysis (LTEA) Assay for CYP2C9 using HepaRG (AID 2283484)
Outline: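 CYP2C9 transcript level, quantified by TaqMan qRT-PCR against three housekeeping genes, was fitted bidirectionally relative to 0.5% DMSO. HepaRG cultures were treated 48 h, in duplicate, at eight half-log concentrations topping at 100 uM.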

[18] = read-out: CYP2E1 (gene 1571); assay: LTEA_HepaRG_CYP2E1: Life Technologies and Expression Analysis (LTEA) Assay for CYP2E1 using HepaRG (AID 2283485)
Outline: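 CYP2E1 transcript was measured by TaqMan qRT-PCR in human HepaRG cultures after 48 h chemical exposure (top 100 uM, half-log steps, 0.5% DMSO vehicle). Housekeeping-gene normalization; gain or loss fitted relative to DMSO baseline.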

[19] = read-out: CYP4A11 (gene 1579); assay: LTEA_HepaRG_CYP4A11: Life Technologies and Expression Analysis (LTEA) Assay for CYP4A11 using HepaRG (AID 2283486)
Outline: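 Differentiated HepaRG cells, 48 h after plating, exposed in duplicate for 48 h to 8 half-log concentrations up to 100 uM in 0.5% DMSO in serum-free induction medium. CYP4A11 mRNA measured by TaqMan qRT-PCR, normalized to ACTB, GAPDH and POLR2A.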

Chain of Caspase-3 (Homo sapiens) (P42574 whole entry, looked up): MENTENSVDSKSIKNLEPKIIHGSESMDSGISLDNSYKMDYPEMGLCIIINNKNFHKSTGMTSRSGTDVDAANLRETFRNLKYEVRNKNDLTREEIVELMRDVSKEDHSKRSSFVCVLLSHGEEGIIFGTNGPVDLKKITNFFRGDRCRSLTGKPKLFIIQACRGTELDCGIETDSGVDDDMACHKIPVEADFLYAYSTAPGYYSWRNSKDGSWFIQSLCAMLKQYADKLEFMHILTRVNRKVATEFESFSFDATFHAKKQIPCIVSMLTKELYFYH
Chain of Cytochrome P450 2C19 (Homo sapiens) (P33261 whole entry, looked up): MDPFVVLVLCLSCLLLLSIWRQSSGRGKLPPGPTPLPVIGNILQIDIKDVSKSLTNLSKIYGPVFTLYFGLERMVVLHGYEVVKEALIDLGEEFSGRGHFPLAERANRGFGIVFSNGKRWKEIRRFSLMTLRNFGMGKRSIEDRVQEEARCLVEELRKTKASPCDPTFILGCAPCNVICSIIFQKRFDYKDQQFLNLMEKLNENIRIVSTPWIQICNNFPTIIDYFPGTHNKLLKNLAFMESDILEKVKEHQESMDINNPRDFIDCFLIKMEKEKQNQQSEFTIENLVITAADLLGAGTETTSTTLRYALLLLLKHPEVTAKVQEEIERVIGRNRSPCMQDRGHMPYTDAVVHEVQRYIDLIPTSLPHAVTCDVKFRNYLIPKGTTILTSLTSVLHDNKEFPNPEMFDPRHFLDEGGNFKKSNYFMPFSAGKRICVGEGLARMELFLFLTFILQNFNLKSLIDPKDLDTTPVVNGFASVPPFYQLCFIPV
Chain of Apoptosis regulator Bcl-2 (Homo sapiens) (P10415 whole entry, looked up): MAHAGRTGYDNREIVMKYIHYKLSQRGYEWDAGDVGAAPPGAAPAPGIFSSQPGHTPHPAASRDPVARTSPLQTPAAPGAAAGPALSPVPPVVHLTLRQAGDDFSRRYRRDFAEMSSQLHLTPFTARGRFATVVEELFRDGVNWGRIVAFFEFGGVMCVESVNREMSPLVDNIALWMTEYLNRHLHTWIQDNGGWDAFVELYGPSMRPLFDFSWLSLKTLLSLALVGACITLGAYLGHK

Compound: CCCOc1sc(C(=O)N2CCC(c3cc(CN)ccc3F)CC2)c(C)c1Br
- outcome [1]: inactive
- outcome [2]: inactive
- outcome [3]: inactive
- outcome [4]: inactive
- outcome [5]: inactive
- outcome [6]: inactive
- outcome [7]: inactive
- outcome [8]: inactive
- AC50 [9]: 0.0539 µM (active)
- outcome [10]: inactive
- outcome [11]: inactive
- outcome [12]: inactive
- outcome [13]: inactive
- AC50 [14]: 1.96 µM (active)
- outcome [15]: inactive
- outcome [16]: inactive
- outcome [17]: inactive
- outcome [18]: inactive
- outcome [19]: inactive

Compound: OC1CCCCC1
- outcome [1]: inactive
- outcome [2]: inactive
- outcome [3]: inactive
- outcome [4]: inactive
- outcome [5]: inactive
- outcome [6]: inactive
- outcome [7]: inactive
- outcome [8]: inactive
- outcome [9]: inactive
- outcome [10]: inactive
- outcome [11]: inactive
- outcome [12]: inactive
- outcome [13]: inactive
- outcome [14]: inactive
- outcome [15]: inactive
- outcome [16]: inactive
- outcome [17]: inactive
- outcome [18]: inactive
- outcome [19]: inactive

Compound: O=C(O)Cc1cc(I)c(Oc2cc(I)c(O)c(I)c2)c(I)c1
- AC50 [1]: 13.6 µM (active)
- outcome [2]: inactive
- outcome [3]: inactive
- AC50 [4]: 45.7 µM (active)
- AC50 [5]: 37.5 µM (active)
- outcome [6]: inactive
- AC50 [7]: 57.7 µM (active)
- AC50 [8]: 21.7 µM (active)
- outcome [9]: inactive
- outcome [10]: inactive
- outcome [11]: inactive
- AC50 [12]: 0.0864 µM (active)
- AC50 [13]: 56.7 µM (active)
- AC50 [14]: 55.3 µM (active)
- AC50 [15]: 62.7 µM (active)
- AC50 [16]: 61.5 µM (active)
- AC50 [17]: 53.8 µM (active)
- AC50 [18]: 6.65 µM (active)
- AC50 [19]: 53.2 µM (active)

Compound: ClC1=C(Cl)C(Cl)(Cl)C(Cl)=C1Cl
- outcome [1]: inactive
- outcome [2]: inactive
- outcome [3]: inactive
- outcome [4]: inactive
- outcome [5]: inactive
- outcome [6]: inactive
- outcome [7]: inactive
- outcome [8]: inactive
- outcome [9]: inactive
- outcome [10]: inactive
- outcome [11]: inactive
- outcome [12]: inactive
- outcome [13]: inactive
- outcome [14]: inactive
- outcome [15]: inactive
- outcome [16]: inactive
- outcome [17]: inactive
- outcome [18]: inactive
- outcome [19]: inactive

Compound: CCCCCCCCCCCCN1CCCC1=O
- outcome [1]: inactive
- outcome [2]: inactive
- outcome [3]: inactive
- outcome [4]: inactive
- outcome [5]: inactive
- outcome [6]: inactive
- outcome [7]: inactive
- outcome [8]: inactive
- outcome [9]: inactive
- outcome [10]: inactive
- outcome [11]: inactive
- outcome [12]: inactive
- outcome [13]: inactive
- outcome [14]: inactive
- outcome [15]: inactive
- outcome [16]: inactive
- outcome [17]: inactive
- outcome [18]: inactive
- outcome [19]: inactive

Compound: CC(O)CO (centres undefined)
- outcome [1]: inactive
- outcome [2]: inactive
- outcome [3]: inactive
- outcome [4]: inactive
- outcome [5]: inactive
- outcome [6]: inactive
- outcome [7]: inactive
- outcome [8]: inactive
- outcome [9]: inactive
- outcome [10]: inactive
- outcome [11]: inactive
- outcome [12]: inactive
- outcome [13]: inactive
- outcome [14]: inactive
- outcome [15]: inactive
- outcome [16]: inactive
- outcome [17]: inactive
- outcome [18]: inactive
- outcome [19]: inactive
